From PubChem BioAssay (NCATS)
Records with an inconclusive call do not appear. Where a call stands in place of a potency, no number is given. Calls of active or inactive are those of the source. Unless noted, calls come from the whole dose curve; as a rule, active = well fitted curve in the direction sought with a large enough effect; inconclusive = small, poorly fitted or top-dose-only effect, or another doubt; inactive = no such curve, though single readings can be large; an effect the other way counts as inactive or inconclusive.

Legend:
[1] = biological target: Glutathione peroxidase 1 (Homo sapiens) (UniProt P07203); assay: Primary qHTS Assay for Inhibitors of Recombinant Selenoprotein Glutathione Peroxidase 1 (GPX1) (AID 1845191); note: nearly all actives have a fitted effect of over 65% in size
Chain of Glutathione peroxidase 1 (Homo sapiens) (P07203 whole entry, looked up): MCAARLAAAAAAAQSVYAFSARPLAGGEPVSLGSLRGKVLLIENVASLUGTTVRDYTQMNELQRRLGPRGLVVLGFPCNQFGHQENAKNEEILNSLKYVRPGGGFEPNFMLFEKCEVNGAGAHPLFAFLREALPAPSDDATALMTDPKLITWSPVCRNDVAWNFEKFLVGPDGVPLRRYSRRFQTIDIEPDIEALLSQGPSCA
Outline: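 GR-coupled assay: compounds preincubated 30 min at room temperature with GPX1, then reaction started with CHP; final 10 nM GPX1, 1 mM GSH, 0.5 mM CHP, 0.5 mM NADPH, 100 nM GR, 0.01% BSA, pH 7.5 Tris buffer. NADPH fluorescence (340/450 nm) read at 0 and 15 min.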

[2] = biological target: Phospholipid hydroperoxide glutathione peroxidase GPX4 (Homo sapiens) (UniProt P36969); assay: Primary qHTS Assay for Inhibitors of Recombinant Selenoprotein Glutathione Peroxidase 4 (GPX4) (AID 1845192); note: nearly all actives have a fitted effect of over 65% in size
Chain of Phospholipid hydroperoxide glutathione peroxidase GPX4 (Homo sapiens) (P36969 whole entry, looked up): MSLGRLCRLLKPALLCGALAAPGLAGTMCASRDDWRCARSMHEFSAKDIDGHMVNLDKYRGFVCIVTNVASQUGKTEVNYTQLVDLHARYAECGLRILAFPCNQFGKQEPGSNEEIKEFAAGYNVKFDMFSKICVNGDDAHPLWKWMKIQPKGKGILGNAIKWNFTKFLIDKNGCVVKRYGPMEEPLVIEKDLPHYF
Outline: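 GR-coupled assay: recombinant GPX4 preincubated 30 min with compound at room temperature; final 200 nM GPX4, 1 mM GSH, 0.5 mM cumene hydroperoxide, 0.5 mM NADPH, 100 nM GR, 0.01% BSA, pH 7.5 Tris. NADPH fluorescence (340/450 nm) read at 0 and 15 min.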

[3] = biological target: Luciferin 4-monooxygenase (Photinus pyralis) (UniProt P08659); assay: Primary firefly luciferase (FLuc) qHTS assay for identification of artifact compounds. (AID 1845220); note: nearly all actives have a fitted effect of over 60% in size
Outline: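 Enzymatic FLuc inhibition assay: compounds pre-exposed to luciferin/ATP (10 uM each) for 15 min, then purified P. pyralis enzyme at 10 nM added. Read-out: luminescence at 5 min.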

[4] = test system: Nanoluciferase (engineered Oplophorus gracilirostris luciferase); assay: Primary Nanoluciferase (NLuc) qHTS assay for identification of artifact compounds. (AID 1845222);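 note: NLuc secreted into diluted conditioned medium of S16 cells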
Outline: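 S16 cell supernatant NLuc, 1:55; cpds qHTS; 15 min RT dark; Nano-Glo substrate 1:100, 5 min; luminescence; Hill fit of % inhibition.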

[5] = Primary redox qHTS assay for identification of artifact compounds. (AID 1845223)
Outline: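 Amplex Red (25 uM) and HRP (250 mU/mL) in HBSS, with compounds for 15 min, then 250 uM DTT for 30 min, room temperature, dark. Fluorescence 525/598 nm read; normalized to DMSO and 10 uM DA3003; Hill fit.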

[6] = qHTS drug screen for cell cycle checkpoint inhibitors in PARPi-resistant BRCA-mutant ovarian cancer cell lines. (AID 1963452; calls by dose curve; note: potency is the fitted concentration of half-maximal effect); conditions: PEO1/OlaR viability, CellTiter-Glo luminescence, 96 h; for Z-AUC: stronger effect = lower value
Outline: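 PEO1, PEO4 and PEO1/OlaR ovarian cancer cells, 600 per well, exposed 96 h at 37C to a dilution series. Viability read by CellTiter-Glo luminescence, normalized to DMSO and empty wells; activity summarized as Z-AUC.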

[7] = Primary fluorescence-based thiol-reactive (MSTI) qHTS assay for identification of artifact compounds. (AID 1845221);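 note: thiol-reactive compounds lower the probe fluorescence signal; nearly all actives have a fitted effect of over 65% in size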
Outline: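 One-hour, room-temperature, dark incubation of compound with 4 uM MSTI in PBS (pH 7.4, 2% DMSO) precedes a fluorescence read at 525 nm excitation, 598 nm emission; Hill-equation fitting yields concentration-response values.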

[8] = qHTS profiling for inhibitors of Plasmodium falciparum proliferation (AID 504749); note: nearly all actives have a fitted effect of over 60% in size; conditions: P. falciparum in erythrocytes, SYBR Green DNA, 72 h, at 28.7 µM (top of the series)
Outline: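 P. falciparum-infected erythrocytes (0.3% parasitemia, 2.5% hematocrit) incubated with compound 72 h at 37 C, 5% CO2. Parasite DNA detected by SYBR Green after lysis, overnight at room temperature; normalised to 0.29 uM artemisinin and DMSO.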

[9] = measured here: PEO1 parental Z-AUC

SMILES: CN1C(=O)c2ccccc2NC(=O)[C@]12O[C@@H]2c1cccc(O)c1
- Potency [1]: inactive
- Potency [2]: inactive
- Potency [3]: inactive
- Potency [4]: inactive
- Potency [5]: inactive

SMILES: O=C1Nc2ccc(O)cc2O[C@H]1O[C@@H]1O[C@H](CO)[C@@H](O)[C@H](O)[C@H]1O
- Potency [1]: inactive
- Potency [2]: inactive
- Potency [3]: inactive
- Potency [4]: inactive
- Potency [5]: inactive

SMILES: C=C[C@H]1[C@H](O[C@@H]2O[C@H](CO)[C@@H](O)[C@H](O)[C@H]2O)OC=C(C(=O)OC)[C@H]1C[C@@H]1N[C@H](C(=O)O)Cc2c1[nH]c1ccccc21
- Potency [1]: inactive
- Potency [2]: inactive
- Potency [3]: inactive
- Potency [4]: inactive
- Potency [5]: inactive

SMILES: CC(/C=C/C1(O)C(C)CC(O)CC1(C)C)OC1OC(CO)C(O)C(O)C1O (configuration not stated)
- Potency [1]: inactive
- Potency [2]: inactive
- Potency [3]: inactive
- Potency [4]: inactive
- Potency [5]: inactive

SMILES: CC1=C2C(=O)C=C(CO)[C@@H]2[C@H]2OC(=O)[C@H](C)[C@@H]2[C@@H](O)C1
- Potency [1]: inactive
- Potency [2]: inactive
- Potency [3]: inactive
- Potency [4]: inactive
- Potency [5]: inactive

SMILES: CC(=O)NC(CCC(=O)O)C(=O)NCCc1ccc(O)cc1 (configuration not stated)
- Potency [1]: inactive
- Potency [2]: inactive
- Potency [3]: inactive
- Potency [4]: inactive
- Potency [5]: inactive

SMILES: OCC1=CC[C@@H]2C=CO[C@@H](O[C@@H]3O[C@H](CO)[C@@H](O)[C@H](O)[C@H]3O)[C@H]12
- Potency [1]: inactive
- Potency [2]: inactive
- Potency [3]: inactive
- Potency [4]: inactive
- Potency [5]: inactive

SMILES: COC1=Cc2c(nc3n(c2=O)C(C)C(=O)NC3(O)C(C)C)OC=C1 (configuration not stated)
- Potency [1]: inactive
- Potency [2]: inactive
- Potency [3]: inactive
- Potency [4]: inactive
- Potency [5]: inactive

SMILES: OCCc1ccc(O[C@@H]2O[C@H](CO)[C@@H](O)[C@H](O)[C@H]2O)c(O)c1
- Potency [1]: inactive
- Potency [2]: inactive
- Potency [3]: inactive
- Potency [4]: inactive
- Potency [5]: inactive

SMILES: CC(C)CC(=O)OC[C@H]1O[C@@](COC(=O)CC(C)C)(O[C@H]2O[C@H](CO)[C@@H](O)[C@H](O)[C@H]2OC(=O)CC(C)C)[C@@H](OC(=O)CC(C)C)[C@@H]1O
- Potency [1]: inactive
- Potency [2]: inactive
- Potency [3]: inactive
- Potency [4]: inactive
- Potency [5]: inactive

SMILES: O=C1[C@H](O[C@@H]2O[C@H](CO)[C@@H](O)[C@H](O)[C@H]2O)Oc2ccccc2N1O
- Potency [1]: inactive
- Potency [2]: inactive
- Potency [3]: inactive
- Potency [4]: inactive
- Potency [5]: inactive

SMILES: O=c1c2cccnc2n(-c2cccc([N+](=O)[O-])c2)c(=O)n1Cc1ccncc1
- Potency [1]: inactive
- Potency [2]: inactive
- Potency [3]: inactive
- Potency [4]: inactive
- Potency [5]: inactive

SMILES: Cc1cc(O)c(C(C)C)cc1O[C@@H]1O[C@H](CO)[C@@H](O)[C@H](O)[C@H]1O
- Potency [1]: inactive
- Potency [2]: inactive
- Potency [3]: inactive
- Potency [4]: inactive
- Potency [5]: inactive

SMILES: COc1cc2c(cc1O)C1(Cc3ccc4c(c3C1=O)OCO4)N(C)CC2 (configuration not stated)
- Potency [1]: inactive
- Potency [2]: inactive
- Potency [3]: inactive
- Potency [4]: inactive
- Potency [5]: inactive

SMILES: CC(=O)O[C@H]1[C@H](C)[C@@H](O)[C@H]2[C@@H]1C=C(C(=O)O)[C@H]1C[C@@H]3[C@H]([C@H]21)[C@H]1C(=O)O[C@@H]2CC[C@@]3(C)O[C@]1(O)[C@@H]2C
- Potency [1]: inactive
- Potency [2]: inactive
- Potency [3]: inactive
- Potency [4]: inactive
- Potency [5]: inactive

SMILES: COC(=O)CC1(O)C(=O)Nc2ccccc21 (configuration not stated)
- Potency [1]: inactive
- Potency [2]: inactive
- Potency [3]: inactive
- Potency [4]: inactive
- Potency [5]: inactive

SMILES: CC(=O)c1cnc2ccc(-c3cc(Cl)c(O)c(Cl)c3)nc2c1NC1CCC(CN(C)C)CC1 (configuration not stated)
- activity, negative = inhibition [1]: 2.12% [at 9.52 µM] (inactive)
- activity change, negative = inhibition [2]: 17.1% [at 9.73 µM] (inactive)
- activity change, negative = inhibition [3]: 2.41% [at 11.6 µM] (inactive)
- activity, negative = inhibition [4]: 0% [at 11.6 µM] (inactive)
- redox activity (% of DA3003) [5]: 2.52% [at 11.5 µM] (inactive)
- Potency [6]: 252 nM (active)
- Z-AUC [6, 9]: -1.7
- Z-AUC ([6]; measured here: PEO4 Z-AUC): -1.3

SMILES: CN(NC(=O)CC(=O)NN(C)C(=S)c1ccccc1)C(=S)c1ccccc1
- Potency [1]: inactive
- Potency [2]: inactive
- Potency [3]: inactive
- Potency [4]: inactive
- Potency [5]: inactive
- Z-AUC [6]: 1.67 (inactive)
- Z-AUC [6, 9]: 1.08
- Z-AUC ([6]; measured here: PEO4 Z-AUC): 1.36

SMILES: CC(NC(=O)CC(=O)O)c1nc2ccccc2c(=O)[nH]1 (configuration not stated)
- Potency [1]: inactive
- Potency [2]: inactive
- Potency [3]: inactive
- Potency [4]: inactive
- Potency [5]: inactive

SMILES: Cc1cc(N2CCCCC2)nc2ccccc12
- Potency [1]: inactive
- Potency [2]: inactive
- Potency [7]: inactive
- Potency [4]: inactive
- Potency [5]: inactive

SMILES: CC1CCC(=O)CC(O)C(O)CC(=O)O1 (configuration not stated)
- Potency [1]: inactive
- Potency [2]: inactive
- Potency [3]: inactive
- Potency [5]: inactive

SMILES: COc1ccc2c3c1O[C@H]1C[C@@H](O)C=C[C@@]31CCN(C)C2
- Potency [1]: inactive
- Potency [2]: inactive
- Potency [3]: inactive
- Potency [4]: inactive
- Potency [5]: inactive
- activity, negative = inhibition ([8]; parasite line A): 7.86% (inactive)
- activity, negative = inhibition ([8]; parasite line B): -0.584% (inactive)
